Vif-APOBEC3F blk: blocks the Vif interaction with APOBEC3F; HeLa A3F-eYFP + Vif (tagged APOBEC3F with the HIV-1 protein that degrades it), YFP fluorescence increase; Potency, µM (series often up to 46.1 µM), for the others: top-dose activity, negative = active; 390,000 tested, 0.2% active; AID 602313; also: potency is read from the fitted curve at half-maximal effect; % of control where 0% means no effect; nearly all actives have a fitted effect of over 65% in size
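HeLa cells stably expressing Vif plus C-terminally eYFP-tagged A3F were seeded, incubated overnight at 37 deg C, dosed with compound, incubated overnight again at 37 deg C. Yellow fluorescence (Ex 488/Em 500-530) reported blocked Vif-mediated A3F-eYFP degradation.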
Pin1 inhibitor: inhibitors of human Pin1. Pin1 FP peptide displacement, HiFluor488, 10 min. Potency, µM (doses to about 115 µM), inactives show at the highest dose activity, negative = inhibition, usual class: inhibitors. 390,000 tested, 0.009% active. AID 504891; active = well fitted inhibition curve with a large enough effect in the polarisation, with a control signal flat, not every such curve was filed as active; inconclusive = small, poorly fitted or top-dose-only effect, or effect the other way, or a change in a side signal; inactive = no such curve, though single readings can be large or run the other way; the % refers to the polarisation; also: potency is read from the fitted curve at half-maximal effect; % is scaled to controls: 0 for no effect and ±100 for the full control effect
Target sequence (Q13526 whole entry, looked up): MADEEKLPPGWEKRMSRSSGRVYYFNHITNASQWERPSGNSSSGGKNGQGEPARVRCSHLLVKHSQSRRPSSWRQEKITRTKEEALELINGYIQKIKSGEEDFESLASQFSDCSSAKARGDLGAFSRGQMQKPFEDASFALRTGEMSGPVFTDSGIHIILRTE
LDHA inh: blocks human lactate dehydrogenase A; AID 1347041; activity change, % (values are at about 110 or 230 µM); 480,000 tested, 0.15% active; purified LDHA, NADH/diaphorase-resazurin fluorescence; active compounds read low; P00338; in the data active = activity change below about -30%; inconclusive = mostly about -25% to -30%;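 also: plate controls were DMSO wells for no effect and wells without enzyme for full effect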
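Human LDH5 (2 nM) was incubated with 0.06 mM NADH and 0.2 mM pyruvate for 5 min at room temperature in Tris pH 7.4. Remaining NADH was coupled through diaphorase/resazurin, and resorufin fluorescence was read at 0 and 20 min.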
Tb PGK inh: inhibitors of T. brucei phosphoglycerate kinase. P07378. PGK/GAPDH coupled, Kinase-Glo luminescence, 60 min. Potency, µM (highest dose often 57.5 µM), without a hit: at the top dose activity change, negative = inhibition, actives largely listed as inhibitors. 380,000 tested, 0.043% active. AID 602233; also: potency is read from the fitted curve at half-maximal effect; % is scaled to controls: 0 for no effect and ±100 for the full control effect; nearly all actives have a fitted effect of over 60% in size
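Luminescent ATP detection (Kinase-Glo Plus) follows a 60-minute room-temperature incubation, with wells lacking PGK as controls. Buffer: 100 mM TEA (pH 7.6), 5 mM MgCl2, 0.01% Tween-20. Coupling enzyme GAPDH (100 nM final) supplies unstable 1,3-BPG in-well.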
Vif-A3G inh: blocks the Vif interaction with human APOBEC3G; Q9HC16; HeLa A3G-eYFP + Vif (tagged APOBEC3G with the HIV-1 protein that degrades it), YFP fluorescence, overnight; Potency, µM (titrated, usually from 46.1 µM), for the others: top-dose activity, negative = active, hits mostly inhibitors; 410,000 tested, 0.076% active; AID 602310; also: potency is read from the fitted curve at half-maximal effect; % is scaled to controls: 0 for no effect and ±100 for the full control effect; nearly all actives have a fitted effect of over 60% in size
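Read-out is eYFP fluorescence (Ex 488/Em 500-530) from Vif-expressing HeLa A3G-eYFP cells; more signal means A3G escaped Vif-mediated degradation. Cells plated overnight, compound pinned in, incubated overnight at 37 deg C.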
mIDH1 inhibitor: inhibitors of human mutant IDH1 R132H; Potency, µM (titrated, usually from 76.6 µM), inactives show at the top dose activity change, negative = inhibition, hits mostly inhibitors; 390,000 tested, 0.093% active; IDH1-R132H enzyme, NADPH consumption, diaphorase/resazurin fluorescence; also: potency is read from the fitted curve at half-maximal effect; % is scaled to controls: 0 for no effect and ±100 for the full control effect; nearly all actives have a fitted effect of over 65% in size
Target sequence (O75874 whole entry R132H, stated change not applied): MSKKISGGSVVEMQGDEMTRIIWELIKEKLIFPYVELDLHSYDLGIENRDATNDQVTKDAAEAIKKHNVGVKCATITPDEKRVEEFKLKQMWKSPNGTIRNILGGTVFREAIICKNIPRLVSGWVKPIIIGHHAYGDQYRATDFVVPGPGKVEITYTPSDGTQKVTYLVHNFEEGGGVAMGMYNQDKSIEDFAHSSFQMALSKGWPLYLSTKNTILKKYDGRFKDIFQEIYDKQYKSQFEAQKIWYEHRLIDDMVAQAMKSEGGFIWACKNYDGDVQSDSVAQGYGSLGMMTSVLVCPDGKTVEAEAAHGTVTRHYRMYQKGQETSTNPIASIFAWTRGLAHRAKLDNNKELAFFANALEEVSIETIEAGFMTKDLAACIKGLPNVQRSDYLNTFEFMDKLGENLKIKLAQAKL
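IDH1-R132H (0.5 ug/mL) preincubated 30 min with compound, then NADPH (0.016 mM) and alpha-KG (2 mM) added; 80 min at RT, pH 7.5. Remaining NADPH coupled via diaphorase/resazurin to fluorescence (540/590 nm); concentration-response curves normalized to no-enzyme control.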
* hit, by the source's call; i = inactive; ? = inconclusive; / = not tested or not shown. A selection: hits, their analogues and other compounds. The true share with any hit is near 0.49%. Unless noted, calls follow the shape of the dose curve; as a rule, active = well fitted curve in the direction sought with a large enough effect; inconclusive = small, poorly fitted or top-dose-only effect, or another doubt; inactive = no such curve, though single readings can be large; an effect the other way counts as inactive or inconclusive.

SMILES	Vif-APOBEC3F blk	Pin1 inhibitor	LDHA inh	Tb PGK inh	Vif-A3G inh	mIDH1 inhibitor
CCN(CC)c1ccc(/C=C2\SC(N)=NC2=O)cc1	?	?	0	-8%	8.9µM*	2%
O=C(Nc1ccc(C(=O)Nc2cccc3ncccc23)cc1)c1ccccc1	/	/	3	/	/	/
COc1ccc2c(COC(=O)c3ccccc3F)cc(=O)oc2c1	/	/	2	/	/	/
CNC(=O)NC(=O)CN(C)Cc1ccsc1	/	/	2	/	/	/
CCc1ccc(S(=O)(=O)c2cn(C)c3cc(N4CCCCC4C)c(F)cc3c2=O)cc1 (configuration not stated)	1%	2%	-7	9%	3%	-9%
Cc1ccc(Cl)c2c(N=Nc3ccccc3)c(O)[nH]c12	8.9µM*	?	-10	-1%	-13%	2%
CC1=CC(C)(C)Nc2ccc(OC(=O)c3ccco3)cc21	?	3%	-1	-6%	11µM*	9%
Cc1[nH]c2ccccc2c1/C=C/c1cc[n+](C)cc1	?	?	-13	-8%	3.2µM*	5%
O=C(O)CN1C(=O)/C(=C\c2cn(-c3ccccc3)nc2-c2ccccc2)SC1=S	-12%	43µM*	-12	-10%	2%	-17%
O=c1c2ccccc2cnn1-c1nc2ccccc2[nH]1	-8%	-2%	-2	10µM*	-2%	15%
CCC(C)c1ccc(S(=O)(=O)N2CCN(CC(O)CN3CCOCC3)CC2)cc1 (configuration not stated)	8%	-9%	-33*	4%	2%	0%
Cc1ccc(S(=O)(=O)N(CC(=O)NC2CC3CCC2C3)c2ccccc2)cc1 (configuration not stated)	-7%	/	-43*	1%	-6%	0%
O=C(O)C1Nc2c(Cl)cc(Cl)c(Cl)c2C2C=CCC12 (configuration not stated)	-2%	/	13	?	0%	-16%
S=C(Nc1cccc2ccccc12)NN1CCCCCC1	22µM*	-2%	-1	-6%	0%	-2%
O=C1CSC(=S)N1Cc1cccnc1	11µM*	?	12	i	?	-4%
COc1cc(C2C3=C(CC(C)(C)CC3=O)OC3=C2C(=O)CC(C)(C)C3)ccc1OS(=O)(=O)c1ccc(C)cc1	/	/	8	/	/	/
COc1ccc(/C=N/N=C2/NC(=O)C(CC(=O)O)S2)cc1OCc1ccc(Cl)cc1Cl (configuration not stated)	-21%	?	-45*	-21%	-1%	-3%
CCCCn1nnnc1CSc1nnc(-c2ccccc2)n1-c1ccccc1	/	/	-31*	/	/	/
CC1(C)CC(C(=O)c2ccccc2)CCO1 (configuration not stated)	/	/	0	/	/	/
CS(=O)(=O)c1ccc2c(c1)sc1nc(=O)c(/C=C3/C=CC(=O)C(O)=C3)c(N)n12	-21%	?	-13	13µM*	4%	8%
CCC(C)NCCCOc1ccc(Cl)cc1C(C)(C)C (configuration not stated)	-19%	-15%	-41*	-10%	1%	11%
O=C1NC(=S)S/C1=C\c1ccc(SCc2ccco2)o1	1%	?	-6	14µM*	-16%	-6%
C[C@@H]1CN([C@@H](C)CO)C(=O)CCCn2nncc2CO[C@H]1CN(C)C	-1%	/	-5	-5%	1%	2%
NC(=O)c1cc(Cl)ccc1OCC(=O)N1CCC1	/	/	3	/	/	/
COc1ccc(Cn2c3ccc(OC)cc3c3nc4ccccc4nc32)cc1	?	?	-12	4%	-5%	0%
SMILES	Vif-APOBEC3F blk	Pin1 inhibitor	LDHA inh	Tb PGK inh	Vif-A3G inh	mIDH1 inhibitor
CC(=O)c1ccc(NC(=O)CSc2nc3ccccc3o2)cc1	/	/	4	/	/	/
c1cc(CNc2ccc3c(c2)OCO3)ccn1	-7%	?	17	-6%	1%	11%
O=C(Nc1cc(C(=O)Nc2ccc(S(=O)(=O)O)cc2S(=O)(=O)O)cc(C(=O)Nc2ccc(S(=O)(=O)O)cc2S(=O)(=O)O)c1)Nc1cc(C(=O)Nc2ccc(S(=O)(=O)O)cc2S(=O)(=O)O)cc(C(=O)Nc2ccc(S(=O)(=O)O)cc2S(=O)(=O)O)c1	/	/	-38*	/	4%	/
CC(Oc1ccc2c(-c3ccccc3)cc(=O)oc2c1)C(=O)O (configuration not stated)	-2%	6%	-4	/	1%	10%
COc1cccc(C2=C(C(C)=O)Sc3nnc(C)n3N2C(C)=O)c1	/	/	-5	/	/	/
CC(CNC(=O)c1nn(C)c(=O)c2ccccc12)c1ccccc1 (configuration not stated)	/	/	2	/	/	/
O=C(CSc1nc(-c2ccc(F)cc2)nc2c1Cc1ccccc1O2)Nc1ccc(C(=O)O)cc1	-10%	?	0	16µM*	0%	-5%
COc1cccc(/C=N/NC(=S)Nc2cccc(C(=O)O)c2)c1O	-16%	-7%	-47*	-13%	0%	0%
Cc1cc(C)c2cc3c(N)c(C(=O)N4CCc5ccccc5C4)sc3nc2c1	?	?	-11	5%	?	2%
Cc1c(N2C(=O)/C(=C/c3ccc(N(C)C)cc3)N(C)C2=S)c(=O)n(-c2ccccc2)n1C	10µM*	?	8	-9%	?	0%
O=C1/C(=C\c2ccc(O)cc2)SC(=S)N1Cc1ccccc1	11µM*	?	-4	-1%	-18%	-8%
C=C(C)C(=O)Oc1ccc(N=Nc2ccc(C)cc2)ccc1=O	-2%	/	9	2.8µM*	?	4%
Cc1ccc(NC(=O)CNc2cccc(S(=O)(=O)N3CCOCC3)c2)cc1F	-21%	?	-3	-5%	0%	-11%
Cc1nn(C)c(C)c1CC(=O)N1CCN(S(=O)(=O)c2c(C)c(C)c(C)c(C)c2C)CC1	/	/	-3	/	/	/
CC1(C)CC(N2CCCC2)=CC(=[N+]2CCCCCC2)C1	-1%	-8%	-4	-7%	10%	0%
CCS(=O)(=O)c1nn2c(N)c(/C=C3/C=CC(=O)C(OC)=C3)c(=O)nc2s1	20µM*	?	-1	1%	-8%	4%
CCc1ccc(-n2c(C)nnc2SCc2nc(-c3ccccc3OC)no2)cc1	/	/	15	/	/	/
Cc1ccc(-c2cnc(-c3c(N)sc4c3CCCC4)s2)cc1	/	/	2	/	/	/
O=C(O)C(c1c[nH]c2ccccc12)N1CCN(C/C=C/c2ccccc2)CC1 (configuration not stated)	/	/	2	/	/	/
CC(=O)c1cccc(-c2ccnc3c2CC(C(=O)NCc2ccco2)O3)c1 (configuration not stated)	/	/	-6	/	0.89µM*	/
COc1ccc(-c2n[nH]c3c2C(c2ccc(O)cc2)N(c2ccc(Br)cc2)C3=O)cc1 (configuration not stated)	-23%	16%	-1	-9%	-4%	-1%
CN(C)c1ccc2nc3c(=O)[nH]c(=O)nc-3n(CC(O)C(O)C(O)CO)c2c1 (configuration not stated)	8.9µM*	?	5	?	2%	-3%
